The list is not random: actives were taken first. Their share in the collection is about 11%.
Sfp inh – blocks B. subtilis Sfp PPTase activity; Q9F4F7; Biochemical Sfp PPTase activity, qHTS; Potency, µM, for the others: largest response in the series, negative = inhibition, most hits filed as inhibitors; hit rate 3.5% among 310,000; AID 1490;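 also: the enzyme is Sfp with the accession as filed and its product quenches rhodamine fluorescence; potency is read from the fitted curve at half-maximal effect; 0% = enzyme reaction without inhibitor and -100% = no enzyme wells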
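Fluorescence-quenching assay: 15 nM Sfp-PPTase preincubated 15 min at room temperature with compound, then 5 uM rhodamine-CoA and 12.5 uM BHQ-2-labelled YbbR peptide added. Fluorescence (ex 525/em 598 nm) read at start and after 30 min; difference gives rate.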
Tau fibril ThT – inhibitors of human tau fibril formation, thioflavin T binding. recombinant tau K18 P301L, heparin-induced fibrillization, ThT fluorescence. Potency, µM (series often up to 57.4 µM), without a hit: top-dose activity, negative = inhibition, usual class: inhibitors. hit rate 2.1% among 270,000. P10636; also: potency is read from the fitted curve at half-maximal effect; nearly all actives have a fitted effect of over 55% in size
Target sequence (P10636 561-689 P618L limits assumed): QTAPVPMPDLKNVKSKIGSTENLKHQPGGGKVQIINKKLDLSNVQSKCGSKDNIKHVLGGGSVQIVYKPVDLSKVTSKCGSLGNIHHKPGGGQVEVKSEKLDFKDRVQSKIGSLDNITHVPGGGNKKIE
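Using a mix of unlabeled (15 uM) and Alexa 594-labeled (0.24 uM) tau K18 P301L, heparin-triggered fibrillization over 6 hr at 37 C was scored by ThT fluorescence.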
Tau fluor counter – counter-screen for tau fibril formation inhibitors | tau K18 P301L (four-repeat tau fragment) Alexa594 fluorescence, heparin fibrillization | Potency, µM (top dose mostly 57.7 µM), inactives show top-dose activity change, negative = decrease | hit rate 0.93% among 280,000 | AID 1463; also: potency is read from the fitted curve at half-maximal effect; nearly all actives have a fitted effect of over 55% in size
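Human K18 P301L tau (15 uM unlabeled plus 0.24 uM Alexa 594-labeled, final) in 100 mM sodium acetate pH 7 was mixed with compound and 20 uM heparin and incubated 6 hr at 37 C.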
G9a inh – blocks human histone lysine methyltransferase G9a; Q96KQ7; G9a H3K9 monomethylation, AlphaScreen, 2 h; Potency, µM (top dose mostly 102 µM), for inactives: top-dose activity, negative = inhibition, actives largely listed as inhibitors; hit rate 8.8% among 350,000; also: potency is read from the fitted curve at half-maximal effect; nearly all actives have a fitted effect of over 75% in size
Target sequence (Q96KQ7 913-1193 limits assumed): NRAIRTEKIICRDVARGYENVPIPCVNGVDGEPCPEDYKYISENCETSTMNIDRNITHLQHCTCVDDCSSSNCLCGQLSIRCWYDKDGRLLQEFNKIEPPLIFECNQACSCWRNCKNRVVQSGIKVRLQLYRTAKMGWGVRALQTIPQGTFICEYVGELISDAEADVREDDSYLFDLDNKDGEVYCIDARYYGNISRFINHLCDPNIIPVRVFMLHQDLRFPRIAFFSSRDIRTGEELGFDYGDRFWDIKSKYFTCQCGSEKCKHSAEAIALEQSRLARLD
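Signal arises when biotinylated H3K9 peptide, once monomethylated, bridges streptavidin donor and antibody-captured acceptor beads. Enzyme at 20 nM was preincubated 15 min with test compounds; peptide 500 nM and SAM 20 uM then reacted for 2 h.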
Tau FP inhib – tau fibrillization inhibition (FP). hit rate 0.39% among 280,000. K18 P301L tau heparin fibrillization, Alexa594 FP, 6 h. Potency, µM (top dose mostly 57.7 µM), inactives show at the highest dose activity, negative = inhibition, most hits filed as inhibitors; also: potency is read from the fitted curve at half-maximal effect; nearly all actives have a fitted effect of over 55% in size
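Read-out: fluorescence polarization of Alexa 594-labeled tau (0.24 uM), 555 nm excitation, 632 nm emission. Mixtures held 15 uM unlabeled K18 P301L, compound and 20 uM heparin, pH 7 acetate buffer, incubated 6 hr at 37 C.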
FBPA coupling cs – counter-screen for Giardia aldolase inhibitors: coupling enzyme system | coupling enzyme system counterscreen, AmpLite Red fluorescence | activity change, negative = inhibition, % at 58.2 µM, hits read low | hit rate 0.67% among 290,000; in the data active = activity change below about -30%
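Coupling enzymes only (glyceraldehyde-3-phosphate) + compound, at 57.5 uM final, 10 min RT; add substrate/coupling/AmpLite Red mix, 20 min RT; fluorescence ex 525/em 598 nm. Actives flag coupling-system interference.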
Numbers without * were called inactive; ? = inconclusive; . = no result shown; ! = repeats disagree; [ ] = another dose, or the depositor's remark. Unless noted, calls follow the shape of the dose curve; as a rule, active = well fitted curve in the direction sought with a large enough effect; inconclusive = small, poorly fitted or top-dose-only effect, or another doubt; inactive = no such curve, though single readings can be large; an effect the other way counts as inactive or inconclusive. Unless noted, % is scaled to controls: 0 for no effect and ±100 for the full control effect.

SMILES | Sfp inh | Tau fibril ThT | Tau fluor counter | G9a inh | Tau FP inhib | FBPA coupling cs
COc1ccc(C(=S)NC2CCCCC2)cc1 | 35µM* | ? | -20% | 10µM* | -10% | 0
Cc1cccc(C(=O)OCC(=O)c2c(C)[nH]c3ccccc23)c1O | . | . | . | -7%[12.7 µM] | . | .
COC(=O)c1sccc1NC(=O)c1cc(-c2cccc(C)c2)nc2ccccc12 | 16µM* | -11% | -21% | 6% | -13% | 1
CCOc1cccc(NC(=O)C(Cc2cccs2)c2nn[nH]n2)c1 (centres undefined) | ? | -10% | -7% | 56µM* | -4% | 1
CCn1c(NCc2ccccn2)nc2ccccc21 | ? | -12% | -4% | 8.9µM* | 8% | -1
CCN1C(=O)S/C(=C/c2ccc(Sc3nc4ccccc4[nH]3)o2)C1=O | 12% | 2% | -8% | 11µM* | 0% | -10
O=c1oc(-c2ccc([N+](=O)[O-])cc2)nc2ccccc12 | 15% | ? | -21% | -3% | 4% | 0
COc1ccc(C2CC(=O)C3=C(C2)Nc2ccccc2N(C(C)=O)C3c2ccco2)cc1 (centres undefined) | 1% | -3% | 2% | -11%[59 µM] | 0% | -1
COc1ccc(-c2cc(CNS(=O)(=O)c3ccc(F)cc3)on2)cc1 | 17% | ? | -19% | 5% | -4% | 0
C=CCN1C(=NC(=O)COc2ccc(Cl)cc2)SC2CS(=O)(=O)CC21 (centres undefined) | -1% | . | . | -4% | . | -2
NC(=O)c1c(NC(=O)C2CCCO2)sc2c1CCC2 (centres undefined) | 0% | -6% | -2% | 7% | -6% | 0
O=c1c(Cc2ccccc2)c(O)ccn1Cc1ccc2c(c1)OCO2 | 9% | 6% | 4% | -29% | -2% | 2
Cc1cccc(NC(=O)CN2C(=O)N/C(=C\c3ccc(-c4cccc(C(=O)O)c4)o3)C2=O)c1 | 40µM* | . | -12% | 45µM* | ? | -5
C/C(=N\Nc1nc2ccccc2[nH]1)c1ccc(N2CCOCC2)cc1 | -23% | ? | ? | 50µM* | ? | 0
Cc1ccccc1OCC(=O)NN1C(=O)C2C3C=CC(O3)C2C1=O (centres undefined) | 50µM* | -8% | 4% | ? | 7% | 1
N/C(=N\OC(=O)/C=C/c1ccccc1)c1ccccn1 | -3% | -9% | -3% | -17% | -4% | -1
COc1cccc(Nc2nc(C)cc(C)c2C#N)c1 | 10% | 1% | -8% | 6%[59 µM] | -5% | 2
CCOc1ccccc1Nc1nc(-c2sc(NC(=O)c3ccccc3)nc2C)cs1 | 2% | ? | ? | 32µM* | 3% | -2
Cc1ccc(C(=O)NNC(=O)c2ccccc2)cc1S(=O)(=O)N1CCCCC1 | . | . | . | -8%[12.7 µM] | . | .
Cc1cccc(NC(=O)C2C3C=CC(C4CC34)C2C(=O)O)c1 (centres undefined) | 50µM* | -13% | -5% | ? | -15% | 0
CCc1ccc(C(=O)CSc2nc3cc(S(=O)(=O)N4CCOCC4)ccc3n2CC)cc1 | ? | 5% | -3% | 45µM* | 1% | -5
CCCC(=O)Nc1c2c(nn1-c1ccccc1)CSC2 | 19% | . | . | 18%[59 µM] | . | 2
COC(=O)C1=C(C(=O)OC)SC2(S1)C(C(=O)OC)=C(C(=O)OC)SC1=C2c2cccc(C)c2NC1(C)C | 3% | 14µM* | ? | 32µM* | ? | 4
CC1(c2ccc(OC(F)F)cc2)NC(=O)N(CC(=O)Nc2ccc3[nH]c(=O)[nH]c3c2)C1=O (centres undefined) | . | . | . | 56µM* | . | .
COc1ccc(C(=O)Nc2ccc3nc4c(c(Nc5ccc(OC)c(OC)c5)c3c2)CCCC4)c(OC)c1 | . | ? | -20% | -20%[59 µM] | 0% | .
SMILES | Sfp inh | Tau fibril ThT | Tau fluor counter | G9a inh | Tau FP inhib | FBPA coupling cs
Cc1c2ccccc2cc(Cc2ccccc2)[n+]1C | -8% | . | . | 28µM* | . | -4
O=C(CCCl)N1CCN(c2nc(-c3ccccc3)cs2)CC1 | -10% | . | . | ? | . | 3
COc1ccc(C(=O)C[n+]2cccc(C(N)=O)c2)cc1 | 22% | . | . | ? | . | 1
COc1ccc(N2CCN(C(CNC(=O)CC(C)C)c3ccc4c(c3)OCO4)CC2)cc1 (centres undefined) | . | -8% | -18% | 11µM* | ? | .
Cc1ccc(CC(=O)NNC(=O)c2ccncc2)cc1C | . | . | . | 4.5µM* | . | .
COc1ccc(Cc2nnc(N)s2)cc1 | ? | 9% | 4% | ? | -2% | -4
COc1cc(/C=C2\SC(N3CCc4ccccc4C3)=NC2=O)cc(OC)c1OC | ? | ? | -1% | ? | 2% | 6
O=C(NC1CC(=O)N(c2ccc(F)cc2)C1)C1CCCC1 (centres undefined) | . | -2% | -6% | 4%[59 µM] | -10% | .
O=C(Nc1ccccc1)c1ccc(Br)c(S(=O)(=O)N2CCCCC2)c1 | . | 5% | ? | -19%[59 µM] | ? | .
CC1(C)CC(=O)c2cc(-c3nc(-c4ccc(F)cc4)cs3)c(=O)[nH]c2C1 | . | -9% | -13% | 1.3µM* | -19% | .
COc1ccc(CNC(=O)[C@H](Cc2ccccc2)NC(=O)C2CCNCC2)cc1 | -6% | . | . | 50µM* | . | 0
COc1cc(N=Nc2c(O)c3ccccc3[nH]c2=O)c(OC)cc1N=Nc1ccccc1 | -8% | 7.1µM* | ? | 45µM* | -12% | -1
COc1cccc2c(Cl)c(CC=C(Cl)Cl)c(C)nc12 | -25% | ? | -13% | . | -13% | 0
CNC(=O)c1c(NC(=O)CCS(=O)(=O)c2ccc(C)cc2)sc2c1CCN(C(=O)OC)C2 | . | . | . | 50µM* | . | .
CCOc1ccc(C2=NC(c3cccs3)=Nc3ccc(CC)cc3N2)cc1OCC | . | -11% | -29% | 10µM* | 2% | .
Cc1[nH]c2ccccc2c1Cc1nnc(SCc2ccccc2)o1 | -5% | ? | 18µM*[quencher] | 71µM* | ? | -4
COc1cc2c(cc1OC)CN(c1ccc([N+](=O)[O-])cc1Cl)CC2 | -50% | 7.1µM* | ? | ? | 0% | -15
CCC(=O)N1CCc2cc(Br)cc(S(=O)(=O)CCC(=O)NCCc3ccccc3Cl)c21 | . | 1% | -5% | -21%[59 µM] | 7% | .
O=c1cc(CN2CCc3ccccc32)nc2sccn12 | -7% | -11% | ? | 32µM* | 10% | 1
c1csc(-c2nc(N3CCOCC3)c3ccccc3n2)c1 | 6% | . | . | 11%[59 µM] | . | 7
CCOc1cccc2cc(C(=O)NCc3ccccc3)c(=N)oc12 | -2% | . | . | -3% | . | -1
CCOc1ccccc1OCC(=O)Nc1ccc(N2CCOCC2)cc1N1CCOCC1 | . | . | . | 56µM* | . | .
CC1=NOC(=O)/C1=C\c1ccc(-c2ccc(Br)cc2C(=O)O)o1 | ? | ? | -17% | . | ? | 4

Assay outcomes: PubChem BioAssay, National Center for Advancing Translational Sciences (NCATS)
